Consider 40 molecules from PubChem BioAssay (EPA / NIEHS).

The source made the active and inactive calls. The calls were made as follows: active = hit-call score of the fitted dose curve at least 0.9, where 1 is the maximum; inactive = score below 0.9.

As a reminder, the AC50 is the concentration giving half of the maximal activity seen.

Read-out in the assay: Vascular endothelial growth factor receptor 2 (Homo sapiens) (UniProt P35968)
As to the kind of experiment: BSK_4H_VEGFRII: BioMAP Diversity Plus: 4H Assay for Vascular endothelial growth factor receptor 2 (VEGFR2) Biomarker Activity (AID 2283031). The settings on record: primary human endothelial cells (HUVEC); actives raise or lower the signal. The procedure: BSK_4H is a cell-based, multiplexed-readout assay that uses umbilical vein endothelium, a human vascular primary cell, with measurements taken at 24 hours after chemical dosing in a 96-well plate.BSK_4H_VEGFRII is an assay component measured in the BSK_4H assay. It measures VEGFRII antibody related to regulation of gene expression using ELISA technology.Data from the assay component BSK_4H_VEGFRII was analyzed into 1 assay endpoint. This assay endpoint, BSK_4H_VEGFRII, was analyzed with bidirectional fitting relative to DMSO as the negative control and baseline of activity. Using a type of binding reporter, gain or loss-of-signal activity can be used to understand changes in the signaling as they relate to the gene KDR. Furthermore, this assay endpoint can be referred to as a primary readout, because this assay has produced multiple assay endpoints where this one serves a signaling function. To generalize the intended target to other relatable targets, this assay endpoint is annotated to the kinase intended target family, where the subfamily is receptor tyrosine kinase.
The levels of cell surface (or secreted, indicated by the prefix "s") biomarker endpoints were measured by ELISA. Overt cytotoxicity to cells in confluent adherent cultures (all systems other than the BT system) was assessed by measuring total protein levels using sulforhodamine B (SRB) staining in parallel cultures at the time of biomarker measurements, indicated as SRB endpoints. For proliferation assays for adherent cell types, individual cell types are cultured at sub-confluence and relative cell numbers quantified by SRB staining at time points optimized for each system (48 h: 3C and CASM3C systems; 72 h: BT and HDF3CGF systems; 96 h: SAg system). SRB was performed by staining cells with 0.1% SRB after fixation with 10% TCA and reading wells at 560 nm.Viability and proliferation of PBMC (T cells) was quantified by Alamar Blue reduction for the SAg and BT systems. For PBMC viability (referred to as PBMC Cytotoxicity within the assay endpoint names), cells were plated (75,000/well in a 96-well plate) and then chemical samples added for 1 h before addition of activators, SEB and TSST-1 (20 ng/mL final concentration each). Cells were incubated for 90 h. Then, Alamar Blue (20 uL/well) (Invitrogen, Cat DAL1100) was added for 6 h, and the plates were read with a fluorescence microplate reader at 546/580 nm (excitation/emission). For PBMC proliferation, cells were plated and activated as above but incubated for only 16 h prior to addition of Alamar Blue. Plates were read after 6 h.
As to `CC(C)CC(C)O` (stereo not given), the outcome was inactive.

On to `NC(=O)N1c2ccccc2C=Cc2ccccc21`, for which the outcome was inactive. For the molecule `OCCOCCOCCO`, the result was inactive.

As to `OCCNCCO`, the outcome was inactive. With `Cc1ncc([C@@H](CCCCCCc2ccc3c(n2)NCCC3)CC(=O)O)cn1`, the result was inactive. In the case of `CCc1cccc(CC)c1N`, the outcome was inactive.

For `OCc1ccccc1`, the result was inactive. On to `c1ccc2c(c1)-c1cccc3c1c-2cc1ccccc13`, for which the result was inactive. As for `CCCCCCCC/C=C\CCCCCCCC(=O)OC[C@@H](O)[C@H]1OC[C@H](O)[C@H]1O`, the outcome was inactive.

In the case of `CCn1nc(C)c2c1C(=O)NCC(c1ccc(O)cc1)=N2`, the result was inactive. Still for that read-out and setting: the result for `Cc1nc(-c2ccccn2)ncc1C(=O)Nn1cc(C)c2cc(F)ccc21` reads “inactive”; that for `C[C@@H](Oc1ccc(CNC(=O)c2cccnc2Oc2ccc3c(c2)OCO3)c(F)c1)C(=O)O`, “inactive”; that for `O=S1(=O)CCCO1`, “inactive”. Same read-out and setting: as for `c1ccc2cc3ccccc3cc2c1`, the entry is “inactive”; as for `O=C(NO)C1(NS(=O)(=O)c2ccc(Oc3ccc(F)cc3)cc2)CCOCC1`, “inactive”. The same measure, in the same setting: the result for `FC(F)(F)C(F)(F)C(F)(F)C(F)(F)C(F)(F)C(F)(F)I` reads “inactive”; that for `OCCC(F)(F)C(F)(F)C(F)(F)C(F)(F)F`, “inactive”.

On to `CCCCOC(=O)c1ccccc1`, for which the outcome was inactive. `O=S(=O)(O)CCC(F)(F)C(F)(F)C(F)(F)C(F)(F)C(F)(F)C(F)(F)F`: the result was inactive. The same measure, in the same setting: as for `CCOc1ccc2[nH]cc(C(=O)NCc3ccccc3)c(=O)c2n1`, the entry is “inactive”; as for `COS(C)(=O)=O`, “inactive”.

For `Cn1cc[nH]c1=S`, the outcome was inactive. On to `CCCCCOC(C)=O`, for which the result was inactive.

As to `FC(F)=C(F)C(F)(F)C(F)(F)C(F)(F)C(F)(F)C(F)(F)C(F)(F)F`, the result was inactive. Turning to `CCCCCCCCCC`, the outcome was inactive. For the molecule `CCc1ccc(O)c(C(C)(C)C)c1`, the result was inactive. In the case of `NC(=O)NN=Cc1ccc([N+](=O)[O-])o1`, the outcome was inactive. For `OC(O)(C(F)C(O)(O)C(F)(F)F)C(F)(F)F`, the outcome was inactive. In the case of `CCN(CC)C(=S)SSC(=S)N(CC)CC`, the AC50 was 26.8 µM (active). On to `FC(F)(F)COC(OCC(F)(F)F)OCC(F)(F)F`, for which the result was inactive. In the case of `O=S(=O)(O)c1ccc(N=Nc2c(O)ccc3cc(S(=O)(=O)O)ccc23)cc1`, the result was inactive. For `CCCC(CCC)C(=O)O`, the outcome was inactive.

`O=c1[nH]cnc2c1ncn2[C@H]1CC[C@@H](CO)O1`: the outcome was inactive. On to `c1ccc2ncccc2c1`, for which the result was inactive. On the same count and under the same terms, as for `CC[C@H](C)C(=O)O[C@H]1C[C@H](O)C=C2C=C[C@H](C)[C@H](CC[C@@H](O)C[C@@H](O)CC(=O)O)[C@H]21`, the entry is “inactive”. Still for that read-out and setting: the result for `Cc1cccc(O)c1C` reads “inactive”; that for `CCCOc1ccc(S(=O)(=O)N2CCN(CC)CC2)cc1-c1nc2c(CC)n(Cc3ccccn3)nc2c(=O)[nH]1`, “inactive”; that for `CCCCCCOC(=O)CC(CC(=O)OCCCCCC)(OC(=O)CCC)C(=O)OCCCCCC`, “inactive”. Turning to `O=C(O)[C@H](O)[C@@H](O)C(=O)O`, the result was inactive. The same measure, in the same setting: as for `CC(C)C(=O)Nc1ccc([N+](=O)[O-])c(C(F)(F)F)c1`, the entry is “inactive”.
